Experiments:
Test in all cases: log2 ratio of Biotin-Ahx-Ub-VS probe labelling (compound/DMSO); higher = less target engagement, active = hit call of the paper (q ≤ 0.05, log2 ratio ≤ -1)
Conditions in all cases: treatment time: 3 h
[1] = compound: CCC1N(CCc2sccc12)C(=O)CCl
Summary of the method: (§1)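 HEK293T lysate (495 µg per sample, in Tris/CHAPS/IGEPAL buffer with protease inhibitors) was exposed in triplicate to compound at 50 or 200 µM, or to DMSO, for 3 h, then to Biotin-Ahx-Ub-VS (0.5 µM final) for 1 h. The labelled DUBs were enriched on NeutrAvidin, digested with LysC and trypsin, and analysed by diaPASEF LC-MS/MS. Average base-two log ratios of compound over DMSO came from median-normalised label-free quantities by unpaired t-test. Only proteins with at least 2 unique peptides were used.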

[2] = compound: CN1c2ccccc2C(CS1(=O)=O)NC(=O)CCl
Summary of the method: as §1

[3] = compound: Cl.ClCC(=O)N1CCc2ncncc2C1
Summary of the method: as §1

[4] = compound: Cl.Cn1ncc2C(CCCc12)NC(=O)CCl
Summary of the method: as §1

[5] = compound: ClCC(=O)NC1CCOc2ccccc12
Summary of the method: as §1

[6] = compound: ClCC(=O)NC1CCCc2ccccc12
Summary of the method: (§2)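 In triplicate, 495 µg portions of HEK293T lysate in Tris/CHAPS/IGEPAL buffer with protease inhibitors received compound across a concentration series or vehicle for 3 h, followed by 1 h with 0.5 µM final Biotin-Ahx-Ub-VS. After NeutrAvidin enrichment and LysC/trypsin digestion, the labelled deubiquitinases were measured by diaPASEF LC-MS/MS and quantified label-free in Spectronaut with global-median normalisation. Each value is an average compound-to-vehicle ratio from an unpaired t-test, expressed as log2 and restricted to proteins having two or more unique peptides.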

[7] = compound: ClCC(=O)N[C@@H]1CCCc2ccccc12
Summary of the method: as §2

[8] = compound: ClCC(=O)N[C@H]1CCCc2ccccc12
Summary of the method: as §2

[9] = compound: CCC1N(CCc2cc(OC)c(Cl)cc12)C(=O)CCl
Summary of the method: as §1

[10] = compound: CCCC1N(CCc2cc(OC)c(OC)cc12)C(=O)CCl
Summary of the method: as §1

[11] = compound: CN(Cc1cccc(Br)c1)C(=O)CCl
Summary of the method: as §1

[12] = compound: CN(Cc1cccc(OCc2ccccc2C)c1)C(=O)CCl
Summary of the method: as §1

[13] = compound: CN(Cc1ccccc1)C(=O)CCl
Summary of the method: as §1

[14] = compound: COc1ccc(CN(C)C(=O)CCl)cc1
Summary of the method: as §1

[15] = compound: COc1cccc(CN(CCCc2ccccc2)C(=O)CCl)c1
Summary of the method: as §1

[16] = compound: ClCC(=O)N1CCc2cc(Cl)c(Cl)cc2C1
Summary of the method: as §1

[17] = compound: ClCC(=O)N1CCc2nc(ncc2C1)-c1ccccc1
Summary of the method: as §1

[18] = compound: ClCC(=O)N1CCc2nocc2C1
Summary of the method: as §1

[19] = compound: ClCC(=O)N1CCc2scc(Br)c2C1
Summary of the method: as §1

[20] = compound: ClCC(=O)NC(C1CCCC1)c1cccs1
Summary of the method: as §1

Measured: log2 ratio of Biotin-Ahx-Ub-VS probe labelling

ALG13 (UniProt Q9NP73)
Sequence of UniProt Q9NP73 (Q9NP73 whole entry): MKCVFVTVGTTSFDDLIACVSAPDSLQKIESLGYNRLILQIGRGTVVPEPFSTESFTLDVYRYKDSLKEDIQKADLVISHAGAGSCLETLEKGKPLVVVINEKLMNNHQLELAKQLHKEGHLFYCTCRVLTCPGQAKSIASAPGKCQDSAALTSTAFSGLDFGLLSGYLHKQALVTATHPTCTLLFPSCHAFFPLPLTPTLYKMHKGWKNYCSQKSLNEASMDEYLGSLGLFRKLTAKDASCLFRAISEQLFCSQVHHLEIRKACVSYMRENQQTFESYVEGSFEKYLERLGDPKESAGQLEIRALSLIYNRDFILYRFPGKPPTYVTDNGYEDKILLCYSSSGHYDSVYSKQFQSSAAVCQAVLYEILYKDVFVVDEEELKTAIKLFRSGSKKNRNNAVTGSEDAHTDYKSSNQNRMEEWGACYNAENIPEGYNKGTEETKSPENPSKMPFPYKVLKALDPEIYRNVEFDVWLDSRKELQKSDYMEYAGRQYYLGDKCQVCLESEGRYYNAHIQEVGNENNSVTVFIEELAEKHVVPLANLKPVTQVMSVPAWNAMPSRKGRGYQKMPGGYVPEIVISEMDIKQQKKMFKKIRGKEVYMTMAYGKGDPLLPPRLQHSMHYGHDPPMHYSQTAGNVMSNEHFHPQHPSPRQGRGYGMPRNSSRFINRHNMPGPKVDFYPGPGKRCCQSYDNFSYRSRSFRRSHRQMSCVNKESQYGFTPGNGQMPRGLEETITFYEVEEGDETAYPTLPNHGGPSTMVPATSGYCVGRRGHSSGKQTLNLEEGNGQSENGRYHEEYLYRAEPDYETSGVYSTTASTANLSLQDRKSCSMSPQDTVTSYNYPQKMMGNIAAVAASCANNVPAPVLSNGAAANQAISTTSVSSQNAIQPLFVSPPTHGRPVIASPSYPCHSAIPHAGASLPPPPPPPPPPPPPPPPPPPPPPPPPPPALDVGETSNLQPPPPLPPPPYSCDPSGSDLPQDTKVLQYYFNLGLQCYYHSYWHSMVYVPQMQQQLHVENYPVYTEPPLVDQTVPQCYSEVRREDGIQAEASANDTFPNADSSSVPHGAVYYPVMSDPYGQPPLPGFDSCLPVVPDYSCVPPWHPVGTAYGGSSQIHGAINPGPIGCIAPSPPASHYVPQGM
inactive: [1]; compound concentration: 50uM 0.393 | [1]; compound concentration: 200uM 0.533 | [2]; compound concentration: 50uM 0.284 | [2]; compound concentration: 200uM 0.203 | [3]; compound concentration: 50uM 0.0225 | [3]; compound concentration: 200uM 0.439 | [4]; compound concentration: 50uM 0.238 | [4]; compound concentration: 200uM -0.0439 | [5]; compound concentration: 50uM 0.11 | [5]; compound concentration: 200uM 0.324 | [6]; compound concentration: 0.78uM 0.19 | [6]; compound concentration: 1.56uM 0.107 | [6]; compound concentration: 3.13uM -0.625 | [6]; compound concentration: 6.25uM -0.155 | [6]; compound concentration: 12.5uM -0.336 | [6]; compound concentration: 25uM -0.19 | [6]; compound concentration: 50uM -0.356 | [6]; compound concentration: 100uM 0.221 | [6]; compound concentration: 200uM -0.15 | [7]; compound concentration: 0.78uM 0.187 | [7]; compound concentration: 1.56uM 0.128 | [7]; compound concentration: 3.13uM 0.146 | [7]; compound concentration: 6.25uM 0.328 | [7]; compound concentration: 12.5uM 0.0757 | [7]; compound concentration: 25uM -0.0189 | [7]; compound concentration: 50uM -0.26 | [7]; compound concentration: 100uM -0.0849 | [7]; compound concentration: 200uM 0.156 | [8]; compound concentration: 0.78uM 0.0472 | [8]; compound concentration: 1.56uM -0.48 | [8]; compound concentration: 3.13uM 0.0655 | [8]; compound concentration: 6.25uM -0.00893 | [8]; compound concentration: 12.5uM -0.0224 | [8]; compound concentration: 25uM 0.337 | [8]; compound concentration: 50uM -0.216 | [8]; compound concentration: 100uM 0.0146 | [8]; compound concentration: 200uM -0.203 | [9]; compound concentration: 50uM 0.0103 | [9]; compound concentration: 200uM 0.0355 | [10]; compound concentration: 50uM 0.0738 | [10]; compound concentration: 200uM 0.242 | [11]; compound concentration: 50uM 0.0661 | [11]; compound concentration: 200uM -0.148 | [12]; compound concentration: 50uM 0.469 | [12]; compound concentration: 200uM -0.522 | [13]; compound concentration: 50uM 0.171 | [13]; compound concentration: 200uM 0.0619 | [14]; compound concentration: 50uM 0.45 | [14]; compound concentration: 200uM 0.0354 | [15]; compound concentration: 50uM 0.162 | [15]; compound concentration: 200uM -0.285 | [16]; compound concentration: 50uM 0.247 | [16]; compound concentration: 200uM 0.454 | [17]; compound concentration: 50uM 0.157 | [17]; compound concentration: 200uM -0.117 | [18]; compound concentration: 50uM 0.493 | [18]; compound concentration: 200uM -0.0466 | [19]; compound concentration: 50uM 0.393 | [19]; compound concentration: 200uM 0.369 | [20]; compound concentration: 50uM -0.273 | [20]; compound concentration: 200uM 0.0789

From the supplement of paper PMC11732987, “Enantioselective OTUD7B fragment discovery through chemoproteomics screening and high-throughput optimisation” (Communications Chemistry, 2025)
